# Assay outcomes deposited in PubChem BioAssay by several laboratories.
# Shown are actives, neighbours in structure and some others; about 1.3% of the full set was active somewhere.
# RecA splice inh: Mtb RecA intein splicing inhibition; P9WHJ3; cell-free RecA intein splicing, fluorescence; inhibition, % (concentration not given with the values); hit rate 0.75% among 290,000; AID 2221; in the data active = inhibition above about 30%; inconclusive = no clear call, values can overlap the other calls;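 note: 0% = vehicle wells and 100% = reference inhibitor control wells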
# UGM FP inh: inhibitors of M. tuberculosis UDP-galactopyranose mutase | P9WIQ1 | AID 504406 | hit rate 0.06% among 320,000 | purified UGM, fluorescence polarization probe displacement | inhibition, % at 10 µM; in the data active = inhibition above about 10%, passing the limit was not always enough; inconclusive = no clear call, values can overlap the other calls
# BJeLR viability: BJeLR cell viability loss; BJeLR (HRASV12) viability, CellTiter-Glo ATP luminescence, 48 h; inhibition, % (test concentration not listed); hit rate 0.17% among 300,000; AID 1554; in the data active = inhibition above about 50%; inconclusive = no clear call, values can overlap the other calls
# PrP UTR inh: inhibition of PrP 5' UTR reporter expression | cell-based PrP 5' UTR mRNA reporter, plate reader | inhibition, % (test concentration not listed) | hit rate 0.35% among 340,000 | AID 488862; in the data active = inhibition above about 52%; note: 0 = median of the neutral control wells
# FadD28 binding: inhibitors of Mycobacterium tuberculosis FadD28 bisubstrate binding; inhibition, % at 12.5 µM; FadD28 bisubstrate probe binding, fluorescence polarization; AID 588549; hit rate 0.22% among 360,000; in the data active = inhibition above about 8.5%, passing the limit was not always enough; inconclusive = no clear call, values can overlap the other calls
# Rv3671c inh: inhibits the M. tuberculosis serine protease Rv3671c; P9WHR9; AID 2606; inhibition, % at 5.96 µM; hit rate 0.048% among 320,000; in the data active = inhibition above about 38%;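 note: extracellular domain of Rv3671c used as enzyme; 0% = enzyme with DMSO and 100% = no enzyme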
# Target sequence (P9WHR9 whole entry, looked up, the tested form may be a part): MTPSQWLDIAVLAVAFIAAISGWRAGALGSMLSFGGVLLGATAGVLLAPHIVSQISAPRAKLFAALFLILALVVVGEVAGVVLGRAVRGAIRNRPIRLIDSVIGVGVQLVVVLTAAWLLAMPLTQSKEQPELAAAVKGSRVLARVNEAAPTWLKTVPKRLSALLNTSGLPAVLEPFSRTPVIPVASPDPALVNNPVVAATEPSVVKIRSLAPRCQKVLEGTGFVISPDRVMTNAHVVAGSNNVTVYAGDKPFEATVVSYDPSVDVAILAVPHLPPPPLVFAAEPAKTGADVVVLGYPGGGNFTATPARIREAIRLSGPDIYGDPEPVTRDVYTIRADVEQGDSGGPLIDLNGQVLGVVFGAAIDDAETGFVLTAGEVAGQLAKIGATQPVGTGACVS
# * = called active by the depositor; ? = inconclusive; . = no result shown.
SMILES,RecA splice inh,UGM FP inh,BJeLR viability,PrP UTR inh,FadD28 binding,Rv3671c inh
CC1=C(C(=O)N(C)C)CC(CC(=O)NCc2cccc3ccccc23)C(=O)N1Cc1ccc(F)cc1 (configuration not stated),.,.,.,.,-4,.
CCC1CCC(C(=O)NNC(=O)c2cc(-c3ccco3)[nH]n2)CC1 (configuration not stated),5,4,2,-3,11*,0
CCOC(=O)C1=C(Cc2ccc(OC)cc2)C(=O)c2ccccc2C1=O,.,.,.,-37,4,.
CC(C)(C)c1ccc(C(=O)N2CCOC23CCCCC3)cc1,.,.,.,.,0,.
Cc1ccc(NC2=C(Cl)C(=O)c3ccccc3C2=O)cc1,4,0,7,-60,-1,-1
COc1ccc(N2C(=O)C(Cl)=C(NCc3ccccc3)C2=O)cc1,36*,3,0,-9,-3,-11
CCCCn1c(NC(=O)c2ccco2)c(C(=O)OCC)c2nc3ccccc3nc21,-65,0,-2,-23,-6,-207
Cc1ccc(NC(=O)/C=C/c2ccc([N+](=O)[O-])s2)cc1,0,-1,59*,-45,-1,4
COc1ccccc1N1CCN(C2CCCN(S(=O)(=O)c3ccccc3)C2)CC1 (configuration not stated),3,1,-4,-10,-1,-1
CN1CCN(C2=C(Cl)C(=O)N(c3cccc(Cl)c3)C2=O)CC1,22,-3,-7,-26,-2,-17
COc1ccc(NS(=O)(=O)c2cccc(C(=O)N3CCCC3)c2)cc1,-3,3,-14,-15,-2,10
COc1ccccc1NS(=O)(=O)c1cccc(NC(=O)Nc2ccc(Cl)cc2)c1,0,1,7,-12,31*,-335
CCOc1cccc2cc(C(=O)NCc3ccc(Cl)cc3)c(=N)oc12,1,-2,1,-15,-2,0
O=C1c2ccccc2-c2nnc(-c3ccc(O)cc3)cc21,49*,1,-4,-92,-2,-24
O=C1OCC2=C1C(c1ccc(F)cc1)c1cc3c(cc1N2)OCO3 (configuration not stated),.,.,.,50,-2,.
Cn1c(=O)c(N)c2c3c(c(Br)ccc31)C(=O)c1ccccc1-2,-8,15*,-1,-12,-2,20
CC(C)Oc1ccccc1C1CC(=O)Nc2cc3c(cc21)OCCO3 (configuration not stated),2,-1,64*,61*,1,0
COc1cc(C=C(c2nc3ccccc3s2)c2nc3ccccc3s2)ccc1O,51*,-1,-8,-27,-4,3
Cc1cc(C)c2nc(C)cc(N/N=C/c3ccc(O)cc3)c2c1,-9,-1,51*,-15,1,12
Cc1[nH]c(C(=O)N/N=C/c2ccc(C(=O)O)cc2)c(C)c1C(=O)N/N=C/c1ccc(C(=O)O)cc1,2,-1,-5,-5,-8,-7
COC(=O)Cc1[nH]nc2c1C1(C(=O)N(Cc3ccc(Cl)cc3)c3ccccc31)C(C#N)=C(N)O2 (configuration not stated),15,-3,4,-20,-7,-7
COc1ccccc1CC1CC(=O)N(c2ccc([N+](=O)[O-])cc2)C1=O (configuration not stated),.,.,.,.,-2,.
Cc1cc(O)ccc1Nc1cc(-c2cccc(N(C)C)c2)ncn1,.,.,.,.,-3,.
CCCc1[nH]nc2c1C(c1ccc(O)cc1OCC)C(C#N)=C(N)O2 (configuration not stated),78*,-3,5,-1,-1,-2
CCOC(=O)c1nn(-c2ccc(OC)cc2)c(=O)c2c(N)scc12,47*,-1,0,-35,-1,-20
SMILES,RecA splice inh,UGM FP inh,BJeLR viability,PrP UTR inh,FadD28 binding,Rv3671c inh
COc1ccc(-c2nc(-c3cccs3)c(-c3cccs3)[nH]2)cc1O,27,-2,-5,-5,11*,17
N#C/C(=C/C1=C(N2CCOCC2)C(=C/c2ccccc2)/CC1)C(=O)Nc1ccccc1F,.,.,.,0,9.9*,.
Cc1ccc(C)c(-c2ccc(=O)n(Cc3cccc(Br)c3)n2)c1,30*,3,1,-12,-2,-6
Cn1c(=O)c2cc(NC(=S)NC3CCCCC3)ccc2n1Cc1ccc(Cl)cc1,.,.,.,.,17*,.
O=C(NN1C(=O)/C(=C/C=C/c2ccco2)SC1=S)c1ccncc1,1,3,-6,.,30*,12
COc1cc(OC)nc(Nc2nc(C(N)Cc3ccc(C(F)(F)F)cc3)cs2)n1 (configuration not stated),.,.,.,.,-7,.
CC(=O)c1ccc2c(c1)CC1(C2)Cc2cc3c(cc2C1)C(=O)CC3 (configuration not stated),.,.,.,-15,-4,.
COCCC(C(=O)Oc1c(C(C)(C)C)cc(C)cc1C(C)(C)C)c1ccccc1 (configuration not stated),.,7,.,-1,1,8
CCOC(=O)c1cnc2ccc(C)cc2c1Sc1ccc(F)cc1,67*,4,-8,-42,-3,11
O=C(CCCN1C(=O)/C(=C/c2ccco2)SC1=S)Nc1cccc(C(=O)O)c1,9,0,-9,-14,18*,0
COCCNC(=O)C1(C)Cc2c(-c3ccc(N(C)C)cc3)ccnc2O1 (configuration not stated),.,.,.,.,-2,.
COC(=O)CSc1nc2sc3c(c2c(=O)n1-c1ccc(OC)cc1)CCN(C)C3,-2,.,13,-10,-4,.
CCOC(=O)c1cc(-c2ccc(/C=C3/C(=O)NC(=O)C(C#N)=C3C)o2)ccc1Cl,11,4,11,-13,15*,-5
CCOc1ccc(Nc2ccc(N)c(S(=O)(=O)O)c2)cc1,.,.,.,-22,22*,.
Oc1ccc(/C(Cc2ccc3ccccc3n2)=N\Nc2ccccc2)c(O)c1,47*,2,3,-43,-2,-6
O=C(O)c1cc2nccc(-c3ccco3)n2n1,-40,1,12,.,-2,4
FC(F)(F)c1nnc(-c2ccccc2)nc1Sc1ccc(Cl)cc1,23,0,2,-29,-1,0
CCn1cc(C(=O)NCc2ccco2)c(=O)c2cc(S(=O)(=O)N3CC(C)CC(C)C3)ccc21 (configuration not stated),-2,-1,88*,-20,-3,-2
COc1ccccc1CCC(=O)Nc1ccc2c(c1)CN(Cc1ccc(C)o1)CC2,-8,3,-9,-26,-3,-2
COc1nc(NC(C)C)nc(N(C#N)CN2C(=O)c3ccccc3S2(=O)=O)n1,61*,0,-12,-2,-2,-1
COc1ccccc1C(=O)O/N=C(\N)c1ccccn1,-4,-1,9,-67,-4,-5
O=C(NC(Nc1ncc(S(=O)(=O)c2ccc([N+](=O)[O-])cc2)s1)(C(F)(F)F)C(F)(F)F)c1ccc(Cl)cc1,6,1,70*,-12,1,-3
CSCCC(NS(=O)(=O)Cc1ccccc1)C(=O)NNc1ccccc1 (configuration not stated),.,.,.,.,-6,.
O=C(NCCNC(=O)c1ccc(Cl)cc1Cl)c1cnccn1,4,1,-3,-18,.,-1
COc1ccc(CN2C(=O)NC(=O)/C(=C/c3ccc([N+](=O)[O-])s3)C2=O)cc1,12,-2,25,-9,33*,-9
